{
  "source": "the supplement of paper PMC11634586",
  "note": "Counter-ions that a name gives are not always drawn.",
  "data": [
    {"test_system": "NCI-H1688", "test": "inhibition of cell viability relative to untreated control (fraction); higher = stronger growth inhibition, active = 0.5 or more", "settings": "30 µM; 24 h", "in_short": "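Viability of NCI-H1688 small cell lung cancer cells was assessed with Cell Counting Kit-8 by absorbance at 450 nm, in triplicate, after a 24 h exposure to a natural compound library (TargetMol) at 30 µM at 37°C and 5% CO2. The cells had been seeded at 3 × 10^3 cells/well in 96-well plates 24 h before treatment. Inhibition of cell viability is reported as a fraction, derived from viability normalised against untreated cells.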", "values": [
      {"compound": "COc1cc2c(=O)c(-c3ccc(O)cc3)coc2cc1O[C@@H]1O[C@H](CO)[C@@H](O)[C@H](O)[C@H]1O", "note": "[Glycitin]", "inhibition of cell viability": "0.491 (inactive)"},
      {"compound": "Oc1ccc(CC2NCCc3cc(O)c(O)cc32)cc1", "note": "(configuration not stated) [Demethyl]", "inhibition of cell viability": "0.182 (inactive)"},
      {"compound": "O=c1c2ccccc2oc2ccccc12", "note": "[Xanthone]", "inhibition of cell viability": "-0.129 (inactive)"},
      {"compound": "O=c1c(-c2ccc(O)cc2)coc2c([C@@H]3O[C@H](CO)[C@@H](O)[C@H](O)[C@H]3O)c(O)ccc12", "note": "[Puerarin (Kakonein)]", "inhibition of cell viability": "0.109 (inactive)"},
      {"compound": "CCc1c2c(nc3ccc(OC(=O)N4CCC(N5CCCCC5)CC4)cc13)-c1cc3c(c(=O)n1C2)COC(=O)[C@]3(O)CC", "note": "[Irinotecan hydrochloride trihydrate]", "inhibition of cell viability": "0.311 (inactive)"},
      {"compound": "Cc1cc(O)cc(O)c1C(=O)O", "note": "[Orsellinic acid]", "inhibition of cell viability": "-0.313 (inactive)"},
      {"compound": "C[C@H]1O[C@H](O[C@H]2[C@H](O)[C@@H](O)[C@@H](O[C@H]3[C@H](O)[C@@H](O)C(O)O[C@@H]3CO)O[C@@H]2CO)[C@H](O)[C@@H](O)[C@@H]1N[C@H]1C=C(CO)[C@@H](O)[C@H](O)[C@H]1O", "note": "(some centres not stated) [Acarbose]", "inhibition of cell viability": "-0.208 (inactive)"},
      {"compound": "O=C(O)CCCCC1CCSS1", "note": "(configuration not stated) [Alphalipoic acid]", "inhibition of cell viability": "0.0038 (inactive)"},
      {"compound": "O=C(O)/C=C/c1ccc(O)c(O)c1", "note": "[Caffeic Acid]", "inhibition of cell viability": "-0.0219 (inactive)"},
      {"compound": "NCCCS(=O)(=O)O", "note": "[Homotaurine]", "inhibition of cell viability": "0.357 (inactive)"},
      {"compound": "C[C@@H]1CCCCCCCCCCCCC(=O)C1", "note": "[Muscone]", "inhibition of cell viability": "-0.148 (inactive)"},
      {"compound": "C[C@H]1O[C@@H](O[C@H]2CC[C@@]3(C)[C@@H](CC[C@]4(C)[C@@H]3C=C[C@]35OC[C@@]6(CCC(C)(C)C[C@H]63)[C@@H](O)C[C@]54C)[C@]2(C)CO)[C@H](O)[C@@H](O[C@@H]2O[C@H](CO)[C@@H](O)[C@H](O)[C@H]2O)[C@H]1O", "note": "[Saikosaponin A]", "inhibition of cell viability": "1 (active)"},
      {"compound": "Nc1ncnc2c1ncn2[C@@H]1O[C@H](COP(=O)(O)O)[C@@H](O)[C@H]1O", "note": "[Adenosine 5'-monophosphate]", "inhibition of cell viability": "-0.0048 (inactive)"},
      {"compound": "C[C@@H]1O[C@@H](O[C@@H]2[C@@H](O)[C@H](OCCc3ccc(O)c(O)c3)O[C@H](CO[C@@H]3O[C@H](CO)[C@@H](O)[C@H](O)[C@H]3O)[C@H]2OC(=O)/C=C/c2ccc(O)c(O)c2)[C@H](O)[C@H](O)[C@H]1O", "note": "[Echinacoside]", "inhibition of cell viability": "0.128 (inactive)"},
      {"compound": "COc1cc(C2Oc3cc([C@H]4Oc5cc(O)cc(O)c5C(=O)[C@@H]4O)ccc3OC2CO)ccc1O", "note": "(some centres not stated) [Silymarin]", "inhibition of cell viability": "0.221 (inactive)"},
      {"compound": "CC1=C(/C=C/C(C)=C/C=C/C(C)=C/C=C/C=C(C)/C=C/C=C(C)/C=C/C2=C(C)CCCC2(C)C)C(C)(C)CCC1", "note": "[Beta-Carotene]", "inhibition of cell viability": "0.426 (inactive)"},
      {"compound": "C[C@@H]1O[C@@H](O[C@H]2[C@H](Oc3cc(O)c(C(=O)CCc4ccc(O)cc4)c(O)c3)O[C@H](CO)[C@@H](O)[C@@H]2O)[C@H](O)[C@H](O)[C@H]1O", "note": "[Naringin dihydrochalcone]", "inhibition of cell viability": "-0.031 (inactive)"},
      {"compound": "CC(C)(CO)C(O)C(=O)NCCCO", "note": "(configuration not stated) [Panthenol]", "inhibition of cell viability": "0.0837 (inactive)"},
      {"compound": "CC(C)=CC[C@@H](O)C1=CC(=O)c2c(O)ccc(O)c2C1=O", "note": "[Shikonin]", "inhibition of cell viability": "0.956 (active)"},
      {"compound": "CCCCOC(=O)c1ccc(O)cc1", "note": "[Butylparaben]", "inhibition of cell viability": "0.197 (inactive)"},
      {"compound": "O=C1O[C@H]([C@@H](O)CO)C(O)=C1OP(=O)(O)O", "note": "[Sodium L-ascorbyl-2-phosphate]", "inhibition of cell viability": "0.0357 (inactive)"},
      {"compound": "CC(C)(CO)[C@@H](O)C(=O)NCCCO", "note": "[Dexpanthenol]", "inhibition of cell viability": "-0.126 (inactive)"},
      {"compound": "O=C(O)c1cc(O)c2c(c1)[C@@H]([C@H]1c3cc(C(=O)O)cc(O)c3C(=O)c3c(O[C@@H]4O[C@H](CO)[C@@H](O)[C@H](O)[C@H]4O)cccc31)c1cccc(O[C@@H]3O[C@H](CO)[C@@H](O)[C@H](O)[C@H]3O)c1C2=O", "note": "[Sennoside B]", "inhibition of cell viability": "-0.103 (inactive)"},
      {"compound": "CN1c2ccccc2C(=O)N2CCc3c([nH]c4ccccc34)C21", "note": "(stereo in doubt) [Evodiamine]", "inhibition of cell viability": "0.848 (active)"},
      {"compound": "CCCCCCCCCC[C@H](C(=O)O)[C@]1(C(=O)O)CCC(=O)O1", "note": "[Spiculisporic Acid]", "inhibition of cell viability": "0.104 (inactive)"},
      {"compound": "N[C@@H](Cc1cc(I)c(Oc2cc(I)c(O)c(I)c2)c(I)c1)C(=O)O", "note": "[L-Thyroxine]", "inhibition of cell viability": "0.22 (inactive)"},
      {"compound": "O=c1cc(-c2ccccc2)oc2ccccc12", "note": "[Flavone]", "inhibition of cell viability": "0.149 (inactive)"},
      {"compound": "OC[C@H]1O[C@@](CO)(O[C@H]2O[C@H](CO)[C@@H](O)[C@H](O)[C@H]2O)[C@@H](O[C@H]2O[C@H](CO)[C@@H](O)[C@H](O)[C@H]2O)[C@@H]1O", "note": "[Melezitose]", "inhibition of cell viability": "-0.0856 (inactive)"},
      {"compound": "C=C1CC[C@@H]2[C@](C)(CO)[C@H](O)CC[C@@]2(C)[C@@H]1C/C=C1/C(=O)OC[C@H]1O", "note": "[Andrographolide]", "inhibition of cell viability": "0.853 (active)"},
      {"compound": "C[C@@H]1O[C@@H](O[C@H]2[C@H](O[C@H]3CC[C@@]4(C)[C@@H](CC[C@]5(C)[C@@H]4CC=C4[C@@H]6CC(C)(C)CC[C@]6(C(=O)O[C@@H]6O[C@H](CO[C@@H]7O[C@H](CO)[C@@H](O[C@@H]8O[C@@H](C)[C@H](O)[C@@H](O)[C@H]8O)[C@H](O)[C@H]7O)[C@@H](O)[C@H](O)[C@H]6O)CC[C@]45C)[C@]3(C)CO)OC[C@H](O)[C@@H]2O)[C@H](O)[C@H](O)[C@H]1O", "note": "[Hederacoside C]", "inhibition of cell viability": "0.239 (inactive)"},
      {"compound": "CC12CCC(CC1)C(C)(C)O2", "note": "[Eucalyptol]", "inhibition of cell viability": "-0.192 (inactive)"},
      {"compound": "CC1(C)CC[C@]2(C(=O)O[C@@H]3O[C@H](CO[C@@H]4O[C@H](CO)[C@@H](O)[C@H](O)[C@H]4O)[C@@H](O)[C@H](O)[C@H]3O)CC[C@]3(C)C(=CC[C@@H]4[C@@]5(C)CC[C@H](O[C@@H]6OC[C@H](O)[C@H](O)[C@H]6O)[C@@](C)(CO)[C@@H]5CC[C@]43C)[C@@H]2C1", "note": "[Asperosaponin Ⅵ]", "inhibition of cell viability": "0.0344 (inactive)"},
      {"compound": "OC[C@@H](O)[C@@H](O)[C@H](O)[C@H](O)CO", "note": "[D-Mannitol]", "inhibition of cell viability": "-0.179 (inactive)"},
      {"compound": "COc1cc2ccc(=O)oc2cc1OC", "note": "[Scoparone]", "inhibition of cell viability": "-0.0332 (inactive)"},
      {"compound": "C[C@@H]1O[C@@H](O[C@H]2C(=O)c3c(O)cc(O)cc3O[C@@H]2c2ccc(O)c(O)c2)[C@H](O)[C@H](O)[C@H]1O", "note": "[Astilbin]", "inhibition of cell viability": "-0.0142 (inactive)"},
      {"compound": "Cn1c(=O)c2nc[nH]c2n(C)c1=O", "note": "[Theophylline]", "inhibition of cell viability": "-0.0544 (inactive)"},
      {"compound": "C=C1C[C@]23C[C@@]1(O)CC[C@H]2[C@@]12C=C[C@H](O)[C@@](C)(C(=O)O1)[C@H]2[C@@H]3C(=O)O", "note": "[Gibberellic acid]", "inhibition of cell viability": "0.0962 (inactive)"}
    ]}
  ]
}
